Assay results taken from PubChem BioAssay AID463173 (ICCB-Longwood Screening Facility, Harvard Medical School, 2010).
Screen size: about 52,000 compounds; about 4,300 (8.3%) were called active. This is one part of a sample in which actives are shown more often than they occur. Cut-off read from the data, not from the text of the source: active = survival mostly below about 52% (no sharp cut-off); inactive = mostly above about 56%.

Test system: DeltatarO mutant
Test: growth inhibition of S. aureus wild type versus tarO mutant, primary screen, teichoic acid synthesis inhibitors, RN4220, OD600 (AID 463173)
Details: OD600, 18 h, hits give low values, screened at 18.75 µg/mL (by protocol)

SMILES | survival
Cc1ccc(O)c(CNc2cccc3cccnc23)c1 | 79% (inactive)
CCOC(=O)c1noc2ncnc(Nc3cccc(C(F)(F)F)c3)c12 | 92% (inactive)
COC(=O)c1cccc(NC(=O)Nc2cc(C(=O)NCc3cccc(F)c3)ccc2N2CCCC2)c1 | 91% (inactive)
O=C(NCC(c1cccnc1)N1CCc2ccccc2C1)C(=O)Nc1ccccc1 (stereo not given) | 81% (inactive)
COc1cc(Cl)c(C)cc1NC(=O)CC(c1ccc(F)cc1)N1Cc2ccccc2C1=O (stereo not given) | 0% (active)
Cc1cccc(NC(=O)Cn2c(SCC(=O)NCc3ccccc3)nc3ccccc32)c1C | 119% (inactive)
COc1ccc(NC(=O)CN2C(=O)CSc3ccc(S(=O)(=O)N(C)C)cc32)cc1Cl | 74% (inactive)
COc1ccc(NC(=O)C2CCCN(C(=O)c3cnn(-c4ccc(F)cc4)c3-n3cccc3)C2)cc1 (stereo not given) | 47% (active)
CCc1cccc(NC(=O)Cc2nc(-c3ccc(OC)cc3)no2)c1 | 77% (inactive)
O=C(NCc1ccco1)C1C2C3CCC(C3)C12 (stereo not given) | 77% (inactive)
CCC(CC)C(=O)Nc1ccc(-c2cn3cccnc3n2)cc1 | 91% (inactive)
CCC(=O)N1CCc2cc(CNC(=O)C(CC)c3ccccc3)ccc21 (stereo not given) | 92% (inactive)
CC1CCC(NC(=O)CCc2cn(Cc3ccc(F)cc3)c3ccccc23)CC1 (stereo not given) | 60% (inactive)
CN(C)c1ccc(C(CNS(=O)(=O)c2ccc(Cl)cc2)N2CCOCC2)cc1 (stereo not given) | 37% (active)
Cc1c(Cl)cccc1-n1c(CCC(=O)O)ccc1-c1cccs1 | 35% (active)
CSc1nc2sc3c(c2c(=O)n1-c1ccccc1C)CCCC3 | 97% (inactive)
COc1ccc(-c2nc3cc(NC(=O)c4cc5ccccc5o4)ccc3o2)cc1 | 62% (inactive)
Cc1c(C(=O)NCCN(C)C)sc2nc3n(c(=O)c12)CCC3 | 87% (inactive)
CCN1CCC(N(Cc2ccc3c(c2)OCO3)C(=O)Nc2cc(Cl)ccc2C(=O)OC)CC1 | 126% (inactive)
CCOc1ccc(-n2c(=O)c3c4c(sc3n(CC(=O)NC(C)CC)c2=O)CCCCC4)cc1 (stereo not given) | 98% (inactive)
Cc1ccc(Cl)cc1NC(=O)c1oc2ccc(S(=O)(=O)N3CCCCC3)cc2c1C | 74% (inactive)
CCOC(=O)c1cc(-c2ccccc2)n(CC(=O)NC(C)c2ccccc2)c1C (stereo not given) | 91% (inactive)
CCN(CC)C(=O)c1ccccc1NC(=O)c1ccccc1 | 92% (inactive)
CCOc1ccc(CCNC(=O)c2ccc(CS(=O)Cc3cccc(Cl)c3)o2)cc1 (stereo not given) | 50% (inactive)
Cc1ccc(NS(=O)(=O)c2ccc3c(c2)NC(=O)C(C)C(=O)N3)cc1F (stereo not given) | 69% (inactive)

SMILES | survival
CCOc1cccc2sc(N(Cc3cccnc3)C(=O)c3ccco3)nc12 | 77% (inactive)
CCOc1ccc(CCNC(=O)Cn2nc(C)c3c(C)n(-c4ccccc4)nc3c2=O)cc1OCC | 25% (active)
CCC(C)NC(=O)c1c(C)oc2ncn(CC(C)C)c(=O)c12 (stereo not given) | 79% (inactive)
COC(=O)c1cc(-c2cc(OC)c(OC)c(OC)c2)no1 | 99% (inactive)
Cc1ccccc1CSc1nc2cccnc2n1Cc1ccc(C(=O)NCCc2cccs2)cc1 | 47% (active)
CCOC(=O)c1sc2ncn(CC(=O)Nc3ccc(C)cc3Br)c(=O)c2c1C | 66% (inactive)
CCC(CO)Nc1ncnc2c1cnn2-c1ccc(C)cc1 (stereo not given) | -5% (active)
O=C(Nc1cccc(F)c1F)C1CCN(c2ncccn2)CC1 | 62% (inactive)
CCC(O)(CCN1CCCCC1)c1ccccc1 (stereo not given) | 80% (inactive)
COc1ccc(C(=O)Nc2nc3c(s2)Cc2cc(OC)ccc2-3)cc1 | 55% (inactive)
COc1ccc2oc(=O)c(C(=O)NCc3cccnc3)cc2c1 | 83% (inactive)
CCOc1ccccc1CNC(=O)c1cccn1-c1nnc(N2CCCC2)s1 | 102% (inactive)
Cc1ccc(CNC(=O)CCCn2c(=O)c3ccccc3n(CC(=O)Nc3ccc(C)cc3)c2=O)cc1 | 89% (inactive)
COC(=O)c1cc2sc(Cl)cc2n1CC(=O)Nc1cc(OC)cc(OC)c1 | 84% (inactive)
Nc1nonc1/C(=N/O)N1CCCC1 | 113% (inactive)
O=C(/C=C/c1ccccc1)Nc1cc(-c2nc3cc(Cl)ccc3o2)ccc1Cl | 46% (active)
COC(=O)c1cc2oc3ccccc3c2n1Cc1ccc(Cl)cc1 | 76% (inactive)
Cn1c(CCNC(=O)c2ccco2)nc2cc(NC(=O)COc3ccc(Cl)cc3)ccc21 | 58% (inactive)
COc1cc(OC)c(NS(=O)(=O)c2c(C)nc3sc(C)cn3c2=O)cc1Cl | 65% (inactive)
CCc1ccc(C(=O)c2cn(CC(=O)Nc3ccc4c(c3)OCO4)c3ccc(Cl)cc3c2=O)cc1 | 72% (inactive)
CCOc1ccc(CCNC(=O)CCN2N=C(c3ccc(OC)cc3)CCC2=O)cc1OCC | 81% (inactive)
Cc1nc(-c2ccc(F)cc2)sc1CCNC(=O)c1ccc(OC(C)C)cc1 | 67% (inactive)
O=C(CNC(=O)c1ccc(Cl)cc1)OCc1cc(=O)n2ccsc2n1 | 72% (inactive)
Cc1cccn2c(=O)c3cc(C(=O)NCC(C)C)sc3nc12 | 63% (active)
O=C(/C=C/c1ccc(F)cc1)Nc1nc2n(n1)C(c1ccc(Cl)cc1)C=C(c1ccccc1)N2 (stereo not given) | 33% (active)

SMILES | survival
CCOC(=O)c1c(C)n(C(=O)c2ccco2)c(=O)n1C(=O)c1ccco1 | 73% (inactive)
Cc1cc(C)c2c(CC(=O)Nc3ccccc3C(F)(F)F)coc2c1 | 72% (inactive)
COc1ccc(Cn2c(=O)c3ccccc3n3c(-c4ccc(C)cc4)nnc23)cc1 | 90% (inactive)
COc1ccc(Nc2oc(-c3ccc(COc4cccc(C)c4)o3)nc2C#N)cc1 | 109% (inactive)
CCNc1nc(NC(C)(C)C)nc(Oc2ccc(=O)n(C)n2)n1 | 68% (inactive)
Cc1ccc(NCc2cccn2-c2nnc(N3CCCCCC3)s2)cc1 | 78% (inactive)
COc1ccc(NC(=O)CN(c2ccccc2OC)S(C)(=O)=O)c(OC)c1 | 75% (inactive)
CCSc1nnc(NC(=O)c2cc(=O)c3cc(C)ccc3o2)s1 | 86% (inactive)
Cc1ccc(NC(=O)c2cnc(SCC(=O)Nc3cc(C)on3)n(C)c2=O)cc1 | 88% (inactive)
COc1ccccc1NC(=O)CSc1nc(-c2ccc(C(C)(C)C)cc2)c(C#N)c(=O)[nH]1 | 52% (inactive)
CCOc1ccc(N(CC(=O)Nc2ccccc2CC)S(=O)(=O)c2c(C)noc2C)cc1 | 79% (inactive)
Cc1cc(C)c(C#N)c(NC2CCCCC2)n1 | 87% (inactive)
Cc1cc2ccccc2n1-c1ccc(C(=O)N2CCC(C(=O)NCc3ccc(F)cc3)CC2)s1 | 6% (active)
COc1ccc(OCC(=O)OC2CCN(C)CC2)cc1 | 112% (inactive)
CCc1cc(=O)oc2cc(C)c3c(-c4ccc(F)cc4)coc3c12 | 33% (active)
CCc1ccc(OCCSc2nc3ccccc3n2CC(=O)N2CCCCC2)cc1 | 40% (active)
CC(=O)N1CCc2cc(Br)cc(S(=O)(=O)CCC(=O)N3CCN(c4cccc(C)c4C)CC3)c21 | 45% (active)
COc1cc(C2Nc3c(C)cc(C)cc3-c3cc(C)nn32)cc(OC)c1O (stereo not given) | 131% (inactive)
CCCCN(C)CCNC(=O)c1cc(-c2ccc(Cl)s2)nc2ccccc12 | 62% (inactive)
CC(=O)c1ccc(N2CCN(S(=O)(=O)c3cc(-c4onc(C)c4C)ccc3C)CC2)cc1 | 84% (inactive)
NS(=O)(=O)c1ccc(CCNc2nc3c(-c4cccc(F)c4)nnn3c3ccc(Cl)cc23)cc1 | 65% (inactive)
Cc1cccc(NC(=O)C2CCCN(S(=O)(=O)c3ccc4c(c3)oc(=O)n4C)C2)c1C (stereo not given) | 83% (inactive)
COc1cccc(CSc2nc3n(n2)C(CC(C)C)C(C(=O)Nc2ccccc2C)=C(C)N3)c1 (stereo not given) | 87% (inactive)
Cc1cccc(-c2nc(S(=O)(=O)c3ccc(F)cc3)c(N3CCN(c4ccccc4)CC3)o2)c1 | 110% (inactive)
Cc1cc(C)cc(OC(C)C(=O)Nc2c(C(=O)c3ccccc3)oc3ccccc23)c1 (stereo not given) | 17% (active)

SMILES | survival
Cc1ccc2c(CC(=O)Nc3c(C(=O)c4ccc(F)cc4)oc4ccccc34)coc2c1 | 60% (inactive)
NC(=O)CSc1nc2c(oc3ccccc32)c(=O)n1-c1ccccc1F | 59% (inactive)
O=c1c2c(-c3ccc(Cl)cc3)ccnc2[nH]n1-c1ccccc1 | 67% (inactive)
COC(=O)c1cccc(NC(=O)c2nsc3ccccc23)c1 | -1% (active)
COc1cc(/C=C(\C#N)c2nc3ccccc3[nH]2)ccc1OCc1ccccc1F | 50% (inactive)
Cc1ccc(C)c(N2CCN(C(c3ccccc3)c3nnc(-c4ccccc4)o3)CC2)c1 (stereo not given) | -5% (active)
COc1ccc(-n2nc3c(N4CCCC(C(=O)NCc5ccccc5C)C4)nnc(C)c3c2C)cc1 (stereo not given) | 90% (inactive)
O=C(NCc1ccccc1F)C1CCN(Cc2cc3ccccc3n2Cc2cccc(Cl)c2)CC1 | 78% (inactive)
Cc1cc(Cl)ccc1OCC(=O)N1CCC(c2nc3ccccc3o2)CC1 | 54% (inactive)
Cc1cc(F)ccc1-n1nnc(C(N)=O)c1C | 76% (inactive)
COc1ccc(Br)cc1CNC(=O)C(C)n1nc(C)n2c(cc3occc32)c1=O (stereo not given) | 46% (active)
Cc1ccc(CCNS(=O)(=O)c2ccc3c(c2)C(C(C)C)C(=O)N3)cc1 (stereo not given) | 116% (inactive)
CCCCCS(=O)(=O)c1oc(-c2cccs2)nc1S(=O)(=O)c1ccc(C)cc1 | 3% (active)
O=C(CC1C(=O)N(c2ccc(F)cc2)C(=O)N1Cc1ccc2c(c1)OCO2)Nc1ccc(F)cc1 (stereo not given) | 72% (inactive)
O=C(Nc1ccc(O)c(-c2nc3ccccc3o2)c1)c1ccc(-c2cccc(Cl)c2)o1 | 49% (inactive)
O=S(=O)(c1ccc(Br)cc1)c1nc(-c2ccco2)oc1SCc1ccccc1Cl | 149% (inactive)
Cc1ccc(Nc2sc(C(=O)c3ccc(F)cc3)c(N)c2S(=O)(=O)c2ccc(C)cc2)cc1 | 116% (inactive)
COc1ccc(NC(=O)/C(C#N)=C/c2ccc(C)o2)cc1 | 77% (inactive)
CC(C)(C)NC(=O)c1oc2ccccc2c1NC(=O)c1ccc(F)cc1 | 71% (inactive)
Cc1ccc(-c2nnc(Nc3cccc(O)c3)c3ccccc23)cc1S(=O)(=O)N1CCCCC1 | 60% (inactive)
Cc1ccc(CCNC(=O)CN(c2ccc(C(C)C)cc2)S(=O)(=O)c2c(C)nn(C)c2C)cc1 | 68% (inactive)
COc1ccc(C)cc1S(=O)(=O)NCC(c1ccc(N(C)C)cc1)N1CCc2ccccc21 (stereo not given) | 55% (inactive)
O=C(NC1CCCCC1)N(Cc1ccccc1)Cc1cc2cc3c(cc2[nH]c1=O)OCCO3 | 52% (inactive)
Cc1ccccc1Cn1c(=O)n(CCCCC(=O)NCc2ccccc2Cl)c(=O)c2ccccc21 | 93% (inactive)
CC(C)c1ccc(NC(=O)CN2C(=O)CCc3cc(S(=O)(=O)N4CCOCC4)ccc32)cc1 | 87% (inactive)
